# Records with an inconclusive call do not appear. Calls of active or inactive are those of the source. The calls were made as follows: active = hit-call score of the fitted dose curve at least 0.9, where 1 is the maximum; inconclusive = response in the unintended direction; inactive = score below 0.9.
# Tests used:
# [1] = molecular target: human Phosphodiesterase 4A1 (PDE4A1), PDE4A (gene 5141) (UniProt P27815); assay: NVS_ENZ_hPDE4A1: NovaScreen (NVS) Enzymatic Assay for human Phosphodiesterase 4A1 (PDE4A1) (AID 2283191)
# human Phosphodiesterase 4A1 (PDE4A1), PDE4A (gene 5141), sequence (P27815 whole entry, looked up): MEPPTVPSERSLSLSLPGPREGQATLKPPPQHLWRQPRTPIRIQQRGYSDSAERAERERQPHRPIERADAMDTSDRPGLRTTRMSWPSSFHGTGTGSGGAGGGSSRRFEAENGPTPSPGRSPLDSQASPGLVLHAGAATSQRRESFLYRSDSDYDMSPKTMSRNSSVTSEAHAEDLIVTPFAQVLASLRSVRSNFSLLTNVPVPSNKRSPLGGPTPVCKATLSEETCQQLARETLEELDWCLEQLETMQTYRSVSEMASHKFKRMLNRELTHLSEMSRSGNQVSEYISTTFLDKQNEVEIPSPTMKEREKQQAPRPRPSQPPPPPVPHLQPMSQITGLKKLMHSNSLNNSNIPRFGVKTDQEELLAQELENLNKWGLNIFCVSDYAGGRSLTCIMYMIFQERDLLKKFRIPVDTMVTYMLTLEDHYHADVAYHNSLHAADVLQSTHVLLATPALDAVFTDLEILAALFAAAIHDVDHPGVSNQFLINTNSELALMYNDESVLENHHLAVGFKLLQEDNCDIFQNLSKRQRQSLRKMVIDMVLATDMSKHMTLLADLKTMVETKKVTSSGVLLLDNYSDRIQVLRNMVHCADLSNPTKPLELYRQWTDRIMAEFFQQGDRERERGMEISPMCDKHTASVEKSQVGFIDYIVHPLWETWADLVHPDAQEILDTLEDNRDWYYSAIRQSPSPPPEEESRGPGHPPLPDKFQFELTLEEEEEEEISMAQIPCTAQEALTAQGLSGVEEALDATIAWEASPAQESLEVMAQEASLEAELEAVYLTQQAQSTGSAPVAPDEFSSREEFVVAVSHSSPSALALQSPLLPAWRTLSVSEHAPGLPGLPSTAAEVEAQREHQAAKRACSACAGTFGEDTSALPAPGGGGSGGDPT
# How it was run: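 Fluorescent substrate turnover by recombinant PDE4A1 read after 1 h by mobility-shift separation. Primary duplicate screen at 25 uM; hits retested in concentration series with a 50 uM maximum, relative to DMSO.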
# [2] = molecular target: human Phosphodiesterase 5 (PDE5), PDE5A (gene 8654) (UniProt O76074); assay: NVS_ENZ_hPDE5: NovaScreen (NVS) Enzymatic Assay for human Phosphodiesterase 5 (PDE5) (AID 2283194)
# How it was run: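 Screening began in duplicate at 25 uM, with actives taken into concentration-response. Enzyme activity of recombinant PDE5 toward its substrate was measured at 1 h by fluorescence mobility-shift detection, relative to DMSO controls.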
# [3] = molecular target: human Phosphodiesterase 10 (PDE10), PDE10A (gene 10846) (UniProt Q9Y233); assay: NVS_ENZ_hPDE10: NovaScreen (NVS) Enzymatic Assay for human Phosphodiesterase 10 (PDE10) (AID 2283195)
# human Phosphodiesterase 10 (PDE10), PDE10A (gene 10846), sequence (Q9Y233 whole entry, looked up): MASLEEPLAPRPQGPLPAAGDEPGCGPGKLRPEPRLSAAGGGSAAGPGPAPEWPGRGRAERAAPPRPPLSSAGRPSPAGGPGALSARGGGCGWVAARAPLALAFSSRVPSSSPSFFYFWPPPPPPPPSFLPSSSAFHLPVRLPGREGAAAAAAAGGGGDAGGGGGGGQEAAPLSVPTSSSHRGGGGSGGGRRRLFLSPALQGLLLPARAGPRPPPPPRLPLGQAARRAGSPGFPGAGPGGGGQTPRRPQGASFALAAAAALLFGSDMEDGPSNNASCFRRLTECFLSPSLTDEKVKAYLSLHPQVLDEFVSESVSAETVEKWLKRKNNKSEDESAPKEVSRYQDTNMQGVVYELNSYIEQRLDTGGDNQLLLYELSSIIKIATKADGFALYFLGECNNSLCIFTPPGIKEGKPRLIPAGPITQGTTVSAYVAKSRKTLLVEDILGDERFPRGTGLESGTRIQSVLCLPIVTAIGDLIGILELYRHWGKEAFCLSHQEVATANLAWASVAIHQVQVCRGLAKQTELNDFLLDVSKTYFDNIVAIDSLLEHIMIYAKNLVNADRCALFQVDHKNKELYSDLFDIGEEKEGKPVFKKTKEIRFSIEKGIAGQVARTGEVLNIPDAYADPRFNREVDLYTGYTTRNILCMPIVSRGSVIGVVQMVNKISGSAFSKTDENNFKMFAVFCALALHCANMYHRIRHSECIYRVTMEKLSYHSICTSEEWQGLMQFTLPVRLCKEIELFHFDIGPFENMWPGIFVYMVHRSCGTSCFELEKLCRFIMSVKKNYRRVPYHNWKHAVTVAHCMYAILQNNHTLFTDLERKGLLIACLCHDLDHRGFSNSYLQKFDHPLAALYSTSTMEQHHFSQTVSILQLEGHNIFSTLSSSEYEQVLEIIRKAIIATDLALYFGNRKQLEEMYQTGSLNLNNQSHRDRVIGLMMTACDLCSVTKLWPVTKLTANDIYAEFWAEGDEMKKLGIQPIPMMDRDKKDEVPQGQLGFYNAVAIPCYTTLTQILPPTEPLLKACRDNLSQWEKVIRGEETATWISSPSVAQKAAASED
# How it was run: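 Biochemical single-readout PDE10A assay, cell-free, extracted protein. Compounds first screened at 25 uM in duplicate, hits then titrated to 50 uM max. Activity measured after 1 h; loss-of-signal fitted against DMSO negative control.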
# [4] = molecular target: human Matrix Metalloproteinase-3 (MMP3), MMP3 (gene 4314) (UniProt P08254); assay: NVS_ENZ_hMMP3: NovaScreen (NVS) Enzymatic Assay for human Matrix Metalloproteinase-3 (MMP3) (AID 2283185)
# human Matrix Metalloproteinase-3 (MMP3), MMP3 (gene 4314), sequence (P08254 whole entry, looked up): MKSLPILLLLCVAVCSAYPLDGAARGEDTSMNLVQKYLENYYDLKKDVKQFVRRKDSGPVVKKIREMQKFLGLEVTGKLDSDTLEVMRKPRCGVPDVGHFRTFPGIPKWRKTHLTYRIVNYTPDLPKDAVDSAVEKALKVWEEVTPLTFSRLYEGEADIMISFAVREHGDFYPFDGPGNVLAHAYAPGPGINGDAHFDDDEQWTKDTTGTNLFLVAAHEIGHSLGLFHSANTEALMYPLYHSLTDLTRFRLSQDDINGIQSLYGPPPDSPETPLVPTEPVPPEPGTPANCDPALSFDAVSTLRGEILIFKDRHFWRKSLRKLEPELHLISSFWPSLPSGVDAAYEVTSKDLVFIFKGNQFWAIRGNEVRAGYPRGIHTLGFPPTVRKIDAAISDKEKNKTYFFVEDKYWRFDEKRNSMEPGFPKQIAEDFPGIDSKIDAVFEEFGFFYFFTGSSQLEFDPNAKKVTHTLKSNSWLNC
# Method: NVS_ENZ_hMMP3 is a biochemical, single-readout assay that uses extracted gene-proteins in a cell-free assay. Measurements were taken 1 hour after chemical dosing in a 96-well plate.NVS_ENZ_hMMP3 is one of one assay component(s) measured or calculated from the NVS_ENZ_hMMP3 assay. It is designed to make measurements of enzyme activity, a form of enzyme reporter, as detected with fluorescence intensity signals by Fluorescence technology.Data from the assay component NVS_ENZ_hMMP3 was analyzed into 1 assay endpoint. This assay endpoint, NVS_ENZ_hMMP3, was analyzed in the positive analysis fitting direction relative to DMSO as the negative control and baseline of activity. Using a type of enzyme reporter, loss-of-signal activity can be used to understand changes in the enzymatic activity as they relate to the gene MMP3. Furthermore, this assay endpoint can be referred to as a primary readout, because this assay has produced multiple assay endpoints where this one serves a enzymatic activity function. To generalize the intended target to other relatable targets, this assay endpoint is annotated to the protease intended target family, where the subfamily is matrix metalloproteinase.
# Binding assays used specific radioligands (tritiated, iodinated) with non-radioactive competitive displacement ligands in agonist or antagonist protocols (as indicated) and various reference compounds and inhibitors to titrate specific binding to receptors and transporters. Most enzyme assays (CYPs, kinases, phosphatases, proteases, HDACs) used recombinant protein and specific substrates (fluorescence mostly, some colorimetric and radioactive) and inhibitors, followed by a biochemical separation of substrate and product. All assays for the biochemical HTS were initially run in duplicate at a single concentration (10 uM for CYP450 assays and 25 uM for all others). […] Each assay was run with positive and negative controls, and concurrent controls on every plate. The follow-up (secondary) screen tested active chemical-pairs in concentration series, as well as a few additional assays not tested in the primary screen, some selected negative inactives, and several cases re-run in the concentration series for confirmatory purposes.
# [5] = molecular target: human Mitogen- and Stress-activated Protein Kinase-1 (Msk1), RPS6KA5 (gene 9252) (UniProt O75582); assay: NVS_ENZ_hMsk1: NovaScreen (NVS) Enzymatic Assay for human Mitogen- and Stress-activated Protein Kinase-1 (Msk1) (AID 2283187)
# human Mitogen- and Stress-activated Protein Kinase-1 (Msk1), RPS6KA5 (gene 9252), sequence (O75582 whole entry, looked up): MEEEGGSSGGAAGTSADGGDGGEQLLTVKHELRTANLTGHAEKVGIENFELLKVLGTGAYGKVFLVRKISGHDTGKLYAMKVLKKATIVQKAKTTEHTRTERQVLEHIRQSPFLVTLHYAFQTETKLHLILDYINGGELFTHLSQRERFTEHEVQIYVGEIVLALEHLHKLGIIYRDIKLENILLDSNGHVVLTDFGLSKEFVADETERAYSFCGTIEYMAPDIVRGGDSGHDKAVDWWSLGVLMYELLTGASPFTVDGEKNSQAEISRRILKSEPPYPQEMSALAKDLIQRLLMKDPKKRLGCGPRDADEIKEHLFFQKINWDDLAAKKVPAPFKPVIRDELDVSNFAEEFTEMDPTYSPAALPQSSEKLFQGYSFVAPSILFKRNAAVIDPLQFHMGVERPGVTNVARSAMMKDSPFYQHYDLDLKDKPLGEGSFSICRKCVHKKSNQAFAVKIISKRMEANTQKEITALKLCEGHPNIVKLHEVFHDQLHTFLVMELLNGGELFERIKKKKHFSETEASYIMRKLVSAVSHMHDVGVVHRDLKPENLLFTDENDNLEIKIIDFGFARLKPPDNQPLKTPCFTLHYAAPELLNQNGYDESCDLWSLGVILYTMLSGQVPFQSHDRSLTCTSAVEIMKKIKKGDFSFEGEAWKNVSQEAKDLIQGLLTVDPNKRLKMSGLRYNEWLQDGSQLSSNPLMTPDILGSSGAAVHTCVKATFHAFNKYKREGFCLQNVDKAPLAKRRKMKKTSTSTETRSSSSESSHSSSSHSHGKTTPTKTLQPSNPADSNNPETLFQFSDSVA
# How it was run: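 Chemicals first run in duplicate at 25 uM, with actives followed up in singleton concentration series to 50 uM maximum. Enzyme activity came from substrate/product mobility-shift separation with fluorescence detection after 1 h incubation of the recombinant protein.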
# [6] = molecular target: human Phosphoinositide 3-kinase alpha (PI3Ka), PIK3CA (gene 5290) (UniProt P42336); assay: NVS_ENZ_hPI3Ka: NovaScreen (NVS) Enzymatic Assay for human Phosphoinositide 3-kinase alpha (PI3Ka) (AID 2283196)
# Method: NVS_ENZ_hPI3Ka is a biochemical, single-readout assay that uses extracted gene-proteins in a cell-free assay. Measurements were taken 1 hour after chemical dosing in a 384-well plate.NVS_ENZ_hPI3Ka is one of one assay component(s) measured or calculated from the NVS_ENZ_hPI3Ka assay. It is designed to make measurements of enzyme activity, a form of enzyme reporter, as detected with fluorescence intensity signals by Fluorescence and electrophoretic mobility shift technology.Data from the assay component NVS_ENZ_hPI3Ka was analyzed into 1 assay endpoint. This assay endpoint, NVS_ENZ_hPI3Ka, was analyzed in the positive analysis fitting direction relative to DMSO as the negative control and baseline of activity. Using a type of enzyme reporter, loss-of-signal activity can be used to understand changes in the enzymatic activity as they relate to the gene PIK3CA. Furthermore, this assay endpoint can be referred to as a primary readout, because this assay has produced multiple assay endpoints where this one serves a enzymatic activity function. To generalize the intended target to other relatable targets, this assay endpoint is annotated to the kinase intended target family, where the subfamily is phosphoinositol kinase. […]
# [7] = molecular target: human Protein Phosphatase, Mg2+/Mn2+ Dependent 1A (PPM1A), PPM1A (gene 5494) (UniProt P35813); assay: NVS_ENZ_hPPM1A: NovaScreen (NVS) Enzymatic Assay for human Protein Phosphatase, Mg2+/Mn2+ Dependent 1A (PPM1A) (AID 2283198)
# human Protein Phosphatase, Mg2+/Mn2+ Dependent 1A (PPM1A), PPM1A (gene 5494), sequence (P35813 whole entry, looked up): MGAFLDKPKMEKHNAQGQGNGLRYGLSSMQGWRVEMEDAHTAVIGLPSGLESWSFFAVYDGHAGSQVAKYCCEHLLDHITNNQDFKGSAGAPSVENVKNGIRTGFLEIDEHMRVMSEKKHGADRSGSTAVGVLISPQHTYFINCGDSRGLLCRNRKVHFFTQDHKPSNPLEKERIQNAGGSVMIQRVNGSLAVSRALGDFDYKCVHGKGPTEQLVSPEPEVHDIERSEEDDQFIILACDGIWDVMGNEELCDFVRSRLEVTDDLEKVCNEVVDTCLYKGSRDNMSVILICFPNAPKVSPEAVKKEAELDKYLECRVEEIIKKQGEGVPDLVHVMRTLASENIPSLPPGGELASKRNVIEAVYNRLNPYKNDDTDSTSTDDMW
# How it was run: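 Primary screen in duplicate at 25 uM, with actives then titrated to a maximum of 50 uM. Recombinant PPM1A dephosphorylation of fluorescent substrate measured at 1 h, with substrate and product separated by mobility shift; inhibition fitted against DMSO.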
# [8] = molecular target: Serine/threonine-protein phosphatase PP1-alpha catalytic subunit (Homo sapiens) (UniProt P62136); assay: NVS_ENZ_hPPP1CA: NovaScreen (NVS) Enzymatic Assay for human Protein Phosphatase 1 Aatalytic subunit Alpha (PPP1CA) (AID 2283200)
# Serine/threonine-protein phosphatase PP1-alpha catalytic subunit (Homo sapiens), sequence (P62136 whole entry, looked up): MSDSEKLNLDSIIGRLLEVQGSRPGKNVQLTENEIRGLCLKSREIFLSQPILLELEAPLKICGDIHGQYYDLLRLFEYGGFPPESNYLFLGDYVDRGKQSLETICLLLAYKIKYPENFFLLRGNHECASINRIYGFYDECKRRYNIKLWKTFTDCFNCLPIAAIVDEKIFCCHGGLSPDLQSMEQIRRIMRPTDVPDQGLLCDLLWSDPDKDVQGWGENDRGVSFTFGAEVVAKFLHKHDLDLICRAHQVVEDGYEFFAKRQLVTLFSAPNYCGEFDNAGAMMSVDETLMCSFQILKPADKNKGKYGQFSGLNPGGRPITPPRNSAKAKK
# How it was run: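 Chemicals were first screened in duplicate at 25 uM, and those passing threshold (e.g. 30% inhibition) were run as concentration series to 50 uM. Cell-free recombinant protein, 1.33 h read, fluorescent substrate/product mobility-shift detection, normalised to DMSO.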
# [9] = molecular target: cAMP-dependent protein kinase catalytic subunit alpha (Homo sapiens) (UniProt P17612); assay: NVS_ENZ_hPKA: NovaScreen (NVS) Enzymatic Assay for human Protein Kinase A (PKA) (AID 2283192)
# How it was run: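 Cell-free kinase activity read by fluorescence after mobility-shift separation of substrate and product, 1 h post-dosing. Single-concentration duplicate screen (25 uM) preceded singleton concentration series (top 50 uM); loss of signal versus DMSO.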
# [10] = molecular target: human Matrix Metalloproteinase-9 (MMP9), MMP9 (gene 4318) (UniProt P14780); assay: NVS_ENZ_hMMP9: NovaScreen (NVS) Enzymatic Assay for human Matrix Metalloproteinase-9 (MMP9) (AID 2283190);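 also: cell-free recombinant MMP9 protease activity read by fluorescent substrate signal; active means inhibition seen as loss of fluorescence signal versus DMSO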
# human Matrix Metalloproteinase-9 (MMP9), MMP9 (gene 4318), sequence (P14780 whole entry, looked up): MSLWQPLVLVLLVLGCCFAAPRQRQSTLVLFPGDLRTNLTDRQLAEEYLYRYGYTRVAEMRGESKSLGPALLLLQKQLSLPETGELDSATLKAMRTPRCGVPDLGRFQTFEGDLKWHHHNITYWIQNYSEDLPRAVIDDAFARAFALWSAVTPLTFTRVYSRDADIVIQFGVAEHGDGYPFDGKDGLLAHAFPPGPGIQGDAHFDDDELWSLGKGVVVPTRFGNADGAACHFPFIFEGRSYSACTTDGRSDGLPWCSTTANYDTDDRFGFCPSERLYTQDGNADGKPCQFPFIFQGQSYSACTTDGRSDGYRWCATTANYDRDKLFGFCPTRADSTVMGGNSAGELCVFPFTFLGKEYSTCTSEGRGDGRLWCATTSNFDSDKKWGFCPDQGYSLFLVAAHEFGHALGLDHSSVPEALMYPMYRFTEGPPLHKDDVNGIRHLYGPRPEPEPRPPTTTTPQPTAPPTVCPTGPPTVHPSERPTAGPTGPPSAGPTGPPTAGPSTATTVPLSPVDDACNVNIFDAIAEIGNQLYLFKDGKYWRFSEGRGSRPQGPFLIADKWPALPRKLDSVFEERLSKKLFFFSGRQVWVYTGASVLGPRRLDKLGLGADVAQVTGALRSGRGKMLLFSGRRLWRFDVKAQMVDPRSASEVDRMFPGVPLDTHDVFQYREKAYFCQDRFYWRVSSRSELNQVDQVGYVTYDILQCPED
# How it was run: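 Inhibition was scored as loss of fluorescence signal against DMSO controls. The recombinant protease was exposed to chemicals for 1 hour before reading; initial testing used 25 uM in duplicate.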
smiles,measurement,setting,value
Cc1cc(CCN2CCN(c3nsc4ccccc34)CC2)cc2c1NC(=O)CC2(C)C,outcome,[1],inactive
same,AC50,[2],25.6 µM (active)
same,AC50,[3],25 µM (active)
CC(C)CCCCCCOC(=O)CCCCC(=O)OCCCCCCC(C)C,outcome,[4],inactive
COCC(C)OCC(C)O (centres undefined),outcome,[5],inactive
same,outcome,[6],inactive
CCCCCCCCCCCCCCCS(=O)(=O)Oc1ccccc1,outcome,[1],inactive
NC(=O)N(O)[C@@H]1C=C[C@H](Oc2cccc(Oc3ccc(F)cc3)c2)C1,AC50,[1],23 µM (active)
same,outcome,[7],inactive
CC(O)CO (centres undefined),outcome,[2],inactive
CN1CCC[C@H]1c1cccnc1,outcome,[8],inactive
CCCOc1sc(C(=O)N2CCC(c3cc(CN)ccc3F)CC2)c(C)c1Br,outcome,[4],inactive
same,outcome,[9],inactive
same,outcome,[7],inactive
CCc1nn(C2CCCCC2)c2cc(C3(C#N)CCC(C(=O)O)CC3)ccc12 (centres undefined),AC50,[1],0.00229 µM (active)
same,outcome,[2],inactive
same,outcome,[3],inactive
NC(=O)N1C(=O)C(C(=O)c2cc(Cl)cs2)c2cc(F)c(Cl)cc21 (centres undefined),AC50,[9],25 µM (active)
CCCCCCCCCCCCc1ccccc1S(=O)(=O)O,AC50,[4],18.2 µM (active)
same,AC50,[5],16.8 µM (active)
same,AC50,[7],30.2 µM (active)
N#C[C@@H]1CC(F)(F)CN1C(=O)CNC1CC2CCC(C1)N2c1ncccn1 (some centres undefined),outcome,[8],inactive
CCCCOCCO,outcome,[8],inactive
CCCCCCC(=O)O,outcome,[2],inactive
same,outcome,[7],inactive
CCCCCCCC(=O)O,outcome,[5],inactive
same,outcome,[9],inactive
same,outcome,[2],inactive
CCCOC(=O)c1ccc(O)cc1,outcome,[8],inactive
Cc1oc(-c2ccccc2)nc1CCOc1ccc(C[C@H](Nc2ccccc2C(=O)c2ccccc2)C(=O)O)cc1,outcome,[4],inactive
same,AC50,[10],11.9 µM (active)
CCCCCCCCCCCCCC[N+](C)(C)C,outcome,[10],inactive
same,outcome,[3],inactive
same,AC50,[6],8.66 µM (active)
OCCC(F)(F)C(F)(F)C(F)(F)C(F)(F)C(F)(F)C(F)(F)F,outcome,[2],inactive
CCN(CC)CCNc1ccc(CNC=O)c2sc3ccc(OC)cc3c(=O)c12,outcome,[10],inactive
same,AC50,[1],11.8 µM (active)
same,AC50,[2],6.82 µM (active)
same,AC50,[3],2.06 µM (active)
same,outcome,[8],inactive
CC(C)(C)c1cccc(C(C)(C)C)c1O,outcome,[8],inactive
CC(C)(C)CC(C)(C)c1ccc(O)c(-n2nc3ccccc3n2)c1,outcome,[5],inactive
COC(=O)CCCCC(=O)OC,outcome,[2],inactive
same,outcome,[7],inactive
c1ccc2cc3c(ccc4ccccc43)cc2c1,outcome,[1],inactive
O=C(O)Cc1cc(I)c(Oc2cc(I)c(O)c(I)c2)c(I)c1,AC50,[1],0.0269 µM (active)
same,outcome,[9],inactive
same,AC50,[2],9.05 µM (active)
same,AC50,[3],8.91 µM (active)
